# Measurements published in PubChem BioAssay AID1822 (The Scripps Research Institute Molecular Screening Center, 2009).
# The campaign covered roughly 290,000 compounds. About 3,500 (1.2%) were called active. Many of the other results were omitted from the sample, so actives are more common in it than they were. Unmarked numbers belong to inactive results.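 Rule for the calls: active = inhibition above the campaign mean inhibition over all tested compounds plus 3 SD (cut at about 28% in these data); inactive = the rest.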
# Tested on: M18 aspartyl aminopeptidase (Plasmodium falciparum 3D7)
# Experiment: inhibition of P. falciparum M18 aminopeptidase – biochemical, QFRET, recombinant enzyme, primary screen (AID 1822);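 note: 0% = plate median of test compound wells and 100% = 2 mM ZnCl2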
# Conditions: recombinant PfM18AAP, H-Glu-NHMec fluorogenic cleavage; at 7.35 µM; hits give high values
row,SMILES,inhibition
1,S=c1[nH]nc(-c2ccco2)n1/N=C/c1ccccc1,19.4%
2,Oc1ccc(Br)cc1/C=N/Nc1ccccn1,15.5%
3,O=C(O)c1cccc(N2C(=O)Nc3ccccc3N2O)c1,-0.41%
4,O=C(c1cccs1)N(Cc1cc2ccccc2[nH]c1=O)CC1CCCO1 (stereo not drawn),2.59%
5,Cc1ccc(NNC(=O)c2c(F)cccc2Cl)cc1Cl,5.54%
6,Cc1ccc(C)c(NC(=O)NNC(=O)c2ccc3ccccc3c2O)c1,41% (active)
7,Cc1cccn2c(=O)c3cc(C(=O)NCCN4CCOCC4)c(=N)n(Cc4cccnc4)c3nc12,7.09%
8,Cc1ccc(-c2ccc(/C=C(\C#N)C(N)=S)o2)c([N+](=O)[O-])c1,34% (active)
9,O=C(Nc1cccc([N+](=O)[O-])c1)Nc1ccc(Cl)cn1,-7.59%
10,CC1=NN(c2ccc(Cl)c(C(=O)O)c2)C(=O)/C1=C/c1ccc(-c2ccccc2[N+](=O)[O-])o1,3.82%
11,Cc1ccc(C)c(NC(=O)CSc2nc3c(oc4ccccc43)c(=O)n2-c2ccccc2)c1,2.4%
12,CC(=O)NC(CC(=O)O)c1ccc(F)cc1 (stereo not drawn),4.92%
13,Oc1ccc(/C=N/Nc2nc(-c3ccccc3F)nc3ccccc23)c(O)c1,18%
14,CCCC(C)NC(=O)C1CCN(C(=O)C2CC(=O)N(c3ccc(C)cc3)C2)CC1 (stereo not drawn),-1.18%
15,O=C(CCN1CCN(C/C=C/c2ccccc2)CC1)Nc1ccccc1Cl,-14.5%
16,CCCC(C(=O)NC1CCCC1)N(C(=O)Cn1nnc(-c2ccc(C)o2)n1)c1cccc(O)c1 (stereo not drawn),-0.55%
17,COc1cccc(C(=O)NNS(=O)(=O)c2ccc(F)cc2)c1,10.3%
18,Cc1ccccc1Nc1nc(-c2cccnc2)cs1,1.18%
19,COc1cc(C(=S)N2CCOCC2)cc(OC)c1OC(=O)c1cc([N+](=O)[O-])cc([N+](=O)[O-])c1,8.8%
20,CC1CCN(S(=O)(=O)c2ccc3[nH]c(=O)ccc3c2)CC1,-0.17%
21,CC1(C)CC(=O)C=C(Nc2ccccc2)C1,-2.72%
22,C=CCNC(=O)c1ccccc1SCc1c(C)noc1C,-1.38%
23,CCOc1ccc(CCNC(=O)CCc2nnc3ccc(N4CCCC4)nn23)cc1OCC,-5.76%
24,CCOC(=O)/C(C#N)=C/c1ccc(N2CCCCC2)cc1,0.72%

row,SMILES,inhibition
1,CC(C)Cn1c(N2CCN(C(=O)/C=C/c3ccccc3)CC2)nc2ccccc21,2%
2,COc1cc(/C=C2/C(=O)NN(c3cccc(Cl)c3)C2=O)cc(Br)c1O,32.2% (active)
3,COc1ccc(NC(=O)COc2ccc(C(=O)c3ccc(F)cc3)cc2)cc1S(N)(=O)=O,-0.83%
4,COc1cc(NC(=O)C2=CC(c3ccc(C)cc3)=NS(=O)(=O)N2C)cc(OC)c1OC,13.1%
5,CCC(C)[C@H](NC(=O)N1CCn2c1nc1ccccc12)C(=O)NCc1ccc(OC)cc1 (stereo partly drawn),9.53%
6,CCn1c(SCC(=O)N/N=C/c2ccncc2)nc2ccccc21,-5.49%
7,COc1cc(CN2CCCN(C)CC2)c([N+](=O)[O-])cc1OC,13.4%
8,COc1ccc(NS(=O)(=O)c2cc(C(=O)Nc3ccccc3C(=O)O)ccc2C)cc1,1.9%
9,NC(=O)c1c(NC(=O)CSc2nc(N)cc(=O)[nH]2)sc2c1CCCC2,8.38%
10,CCC(C)NC(=O)CSC1=Nc2ccccc2C2=NC(CCC(=O)NCc3ccco3)C(=O)N12 (stereo not drawn),-0.47%
11,Cc1cc2ccccc2n1CCC(=O)O,10.5%
12,COc1ccc(NC(=S)N2CCCC(CO)C2)c(OC)c1 (stereo not drawn),1.11%
13,Cc1cc(/C=N/Nc2ccc([N+](=O)[O-])cn2)c(C)n1-c1cccc(C(=O)O)c1,50.7% (active)
14,Cn1ncc(Br)c1C(=O)NC1CCCC1,-2.67%
15,C=CCc1cccc(/C=N/NC(=O)COc2ccc(-n3cnnn3)cc2)c1O,11.8%
16,Cc1ccsc1/C=N/n1c(=S)[nH]nc(C)c1=O,2.51%
17,Oc1ccccc1N1CCN(C(=S)NCc2ccccc2)CC1,9.57%
18,CCOc1cc(/C=C2\SC(N3CCCC(C)C3)=NC2=O)ccc1O (stereo not drawn),9.44%
19,CC1(C)CC(=O)C/C(=N\NC(=O)c2cccs2)C1,38.3% (active)
20,Cc1ccccc1Nc1nnc(SCC(=O)c2cc3ccccc3o2)s1,28.2% (active)
21,Cc1cc(C)nc(NNC2=CC(=O)CC(C)(C)C2)n1,42.9% (active)
22,O=C(Nc1ccccc1)/C(=C\c1ccco1)NC(=O)c1ccco1,8.12%
23,COc1cccc2cc(C(=O)N(C)C)c(=O)oc12,-12.7%
24,Cc1ccc(C)c(N2CCN(C(=O)CCCCCn3c(=S)[nH]c4ccc(N5CCOCC5)cc4c3=O)CC2)c1,5.1%

row,SMILES,inhibition
1,CCc1ccc(Nc2nnc(SCC(=O)c3ccc4c(c3)NC(=O)CO4)s2)cc1,3.56%
2,CCCc1nc2ccccc2c(=O)n1NC(=O)c1c(O)c2ccccc2[nH]c1=O,-1.38%
3,Cc1cc(C)nc(N/N=C/c2c(C)oc3ccccc23)n1,-6.94%
4,CCCN1C2CCCC1CC(NC(=O)c1cccc(OC)c1)C2 (stereo not drawn),-5.08%
5,O=C(CN1CCN(S(=O)(=O)c2cc(Cl)ccc2Cl)CC1)c1ccc(O)c(O)c1,71.5% (active)
6,Cc1ccc(/C=N/NC(=S)Nc2cccc(S(=O)(=O)N(C)C)c2)o1,9.59%
7,CNc1nnc(-c2ccco2)s1,-6.9%
8,COc1cc(/C=N/Nc2nn3cnnc3c3ccccc23)cc(OC)c1OC,43.6% (active)
9,O=C(NC1CCCC1)C(c1ccc(Cl)cc1)N(C(=O)c1csnn1)C1CC1 (stereo not drawn),-2%
10,CN(C)c1ccc(CNC(=O)CN2C(=O)COc3ccc(S(=O)(=O)N4CCCC4)cc32)cc1,4.42%
11,CCOc1cccc(/C=N/NC(=S)NCCN2CCOCC2)c1O,37.6% (active)
12,COc1cc(/C=C2/C(=O)NN(c3ccc(F)cc3)C2=O)cc([N+](=O)[O-])c1O,9.62%
13,C/C(=N\NC(=O)c1ccc(C)cc1)C1C(=O)c2ccccc2C1=O,9.83%
14,c1ccc(-c2ccc3c(c2)NC(C2Nc4cc(-c5ccccc5)ccc4O2)O3)cc1 (stereo not drawn),42.1% (active)
15,CC(=O)N/N=C/c1cc2c(cc1[N+](=O)[O-])OCO2,6.95%
16,COc1ccc(CNC(=O)c2c[nH]c3c(OC)cc(OC)cc3c2=O)cc1,2.86%
17,O=C(NCc1ccncc1)C1CCN(C(=O)c2cccc(Cl)c2)CC1,-1.77%
18,CCOC(=O)c1cc(Sc2ccccc2N)cc(C(=O)OCC)n1,10.8%
19,Cc1ccc(-c2n[nH]c(=S)n2/N=C/c2cc3c(cc2[N+](=O)[O-])OCO3)cc1,17.7%
20,Cc1cc(C)cc(Oc2c(C(F)(F)F)oc3cc(OCC(=O)O)ccc3c2=O)c1,0.89%
21,CCOc1ccc(CNC(=O)CCC(=O)N2CCSc3ccccc32)cc1,6.53%
22,CS(=O)(=O)N(CC(=O)N1CCCCCC1)c1cccc(Cl)c1Cl,-10.9%
23,O=C(Cc1ccccc1)NC(=S)Nc1ccc(N2CCCCC2)cc1,-3.44%
24,Nc1nc(SCC(=O)Nc2cc(C(F)(F)F)ccc2Cl)[nH]c(=O)c1NC(=O)c1ccco1,30.4% (active)

row,SMILES,inhibition
1,C/C(=C\C(=O)c1ccccc1)Nc1cccc(O)c1,31% (active)
2,COc1cccc(-n2c(N)cc(=O)nc2SCC(=O)Nc2cc(C)on2)c1,-2.14%
3,CCN1CCN(c2cc3nc(C)n(Cc4ccccc4)c(=O)c3cc2NC(=O)c2ccccc2F)CC1,-2.2%
4,CCOC(=O)c1c(/N=C/C2C(=O)CC(C)(C)CC2=O)sc(C)c1C,28.8% (active)
5,C[C@H](NC(=O)c1nc[nH]c1C(=O)NCC(=O)OC(C)(C)C)c1ccccc1,1.03%
6,CCCN1Cc2cccc(C(=O)Nc3ccc(S(=O)(=O)N4CCCCCC4)cc3)c2C1=O,3.06%
7,CC(=O)Oc1ccccc1C(=O)Nc1ncc([N+](=O)[O-])s1,35.7% (active)
8,COCCCNC(=O)CN1C(=O)CSc2ccc(S(=O)(=O)N3CCOCC3)cc21,6.04%
9,COc1cccc(COc2ccc(N(C)S(=O)(=O)c3ccccc3)cc2)c1,4.14%
10,Cc1cc(C)nc(N/N=C/c2ccncc2)n1,11%
11,COC(=O)C1[C@H]2SC(C)(C)C(C(=O)OC)N2C(=O)N1Cc1nc2ccccc2s1 (stereo partly drawn),2.76%
12,CC(=O)Nc1ccc(S(=O)(=O)Oc2ccc(Br)cc2C(=S)N2CCOCC2)cc1,20.7%
13,c1ccc2c(c1)OCC(c1nn3cnnc3s1)O2 (stereo not drawn),55.2% (active)
14,CCOc1ccccc1/C=N/Nc1nc2ccccc2o1,2.76%
15,C/C(=N\NC(=O)c1ccccc1F)c1ccccn1,-8.33%
16,CC1CCN(C(=S)c2ccc(-c3ccc(Cl)cc3Cl)o2)CC1,4.16%
17,CN(CCC1CCOCC1)C(=O)CC1C(=O)NCCN1Cc1cccc(F)c1 (stereo not drawn),6.55%
18,O=C(c1ccc[nH]c1=S)N1CCN(S(=O)(=O)c2ccc(Br)cc2Cl)CC1,29.6% (active)
19,O=C(c1ccccc1F)N1CCN(S(=O)(=O)c2ccc(Br)cc2)CC1,1.79%
20,CCc1cc(=O)oc2c(C)c(OCC(=O)NCCN3CCOCC3)ccc12,-0.48%
21,O=C(CSc1ncn[nH]1)Nc1ccnc2ccccc12,71.8% (active)
